About 8,800 targets were measured; listed, in parts, are those with a hit and a random draw of the rest. About 0.5% of all pairs of compound and target were hits.
Assays:
Assay in all cases: log2 fold change, soluble protein after heating vs DMSO (PISA); higher = thermal stabilisation; K562 lysate, 10 uM; active = over 0.2 and 3.5 SD of the protein, either way, in both replicates (recomputed)
lapatinib = compound: CS(=O)(=O)CCNCc1ccc(-c2ccc3ncnc(Nc4ccc(OCc5cccc(F)c5)c(Cl)c4)c3c2)o1 [lapatinib]
In short: (§1)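 Pellets of K562 cells were dounce-homogenised in PBS pH 7.4 with 1 mM MgCl2, and the crude extract was held at 1 mg/mL protein for a 30 min treatment with 10 μM compound. Aliquots were heated for 3 min over 48°C-58°C and pooled before NP-40 was added to 0.5% at 4°C. The supernatant from 21,000xg for 90 min was quantified by TMTpro 16plex LC-MS/MS with channel sums equalised. Values are reported from duplicates as log-two fold change in thermal stability relative to solvent controls.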

pictilisib = compound: CS(=O)(=O)N1CCN(Cc2cc3nc(-c4cccc5[nH]ncc45)nc(N4CCOCC4)c3s2)CC1 [pictilisib]
In short: as §1

crizotinib = compound: C[C@@H](Oc1cc(-c2cnn(C3CCNCC3)c2)cnc1N)c1c(Cl)ccc(F)c1Cl [crizotinib]
In short: as §1

[1] = compound: C[C@H](C1=CC=C(C=C1)C(=O)NC2=C3C=CNC3=NC=C2)N
In short: as §1

duvelisib = compound: C[C@H](Nc1ncnc2nc[nH]c12)c1cc2cccc(Cl)c2c(=O)n1-c1ccccc1 [duvelisib]
In short: as §1

gandotinib = compound: Cc1cc(Nc2cc(CN3CCOCC3)c3nc(C)c(Cc4ccc(Cl)cc4F)n3n2)n[nH]1 [gandotinib]
In short: as §1

tozasertib = compound: Cc1cc(Nc2cc(N3CCN(C)CC3)nc(Sc3ccc(NC(=O)C4CC4)cc3)n2)n[nH]1 [tozasertib]
In short: as §1

doramapimod = compound: Cc1ccc(-n2nc(C(C)(C)C)cc2NC(=O)Nc2ccc(OCCN3CCOCC3)c3ccccc23)cc1 [doramapimod]
In short: as §1

bafetinib = compound: Cc1ccc(NC(=O)c2ccc(CN3CC[C@H](N(C)C)C3)c(C(F)(F)F)c2)cc1Nc1nccc(-c2cncnc2)n1 [bafetinib]
In short: as §1

[2] = compound: Cc1cccc(CC(=O)N2CCc3c2ccc(-c2cn(C)c4ncnc(N)c24)c3F)n1
In short: as §1

nilotinib = compound: Cc1cn(-c2cc(NC(=O)c3ccc(C)c(Nc4nccc(-c5cccnc5)n4)c3)cc(C(F)(F)F)c2)cn1 [nilotinib]
In short: as §1

[3] = compound: Cc1nc(Nc2n[nH]c3c2CN(C(=O)N[C@H](CN(C)C)c2ccccc2)C3(C)C)c2sccc2n1
In short: as §1

dasatinib = compound: Cc1nc(Nc2ncc(C(=O)Nc3c(C)cccc3Cl)s2)cc(N2CCN(CCO)CC2)n1 [dasatinib]
In short: as §1

[4] = compound: Cc1ncc(-c2ccnc(Nc3ccc(S(C)(=O)=O)cc3)n2)n1C(C)C
In short: as §1

[5] = compound: Cn1cc(-c2ccc3c(c2)CCN3C(=O)Cc2cccc(C(F)(F)F)c2)c2c(N)ncnc21
In short: as §1

quisinostat = compound: Cn1cc(CNCC2CCN(c3ncc(C(=O)NO)cn3)CC2)c2ccccc21 [quisinostat]
In short: as §1

tipifarnib = compound: Cn1cncc1[C@@](N)(c1ccc(Cl)cc1)c1ccc2c(c1)c(-c1cccc(Cl)c1)cc(=O)n2C [tipifarnib]
In short: as §1

[6] = compound: NC(=O)Nc1cc(-c2cccc(F)c2)sc1C(=O)N[C@H]1CCCNC1
In short: as §1

[7] = compound: NC(=O)c1cnc(N[C@@H]2CCCC[C@@H]2N)nc1Nc1cccc(-n2nccn2)c1
In short: as §1

[8] = compound: NC1(c2ccc(-c3nc4ccn5c(=O)[nH]nc5c4cc3-c3ccccc3)cc2)CCC1
In short: as §1

Measured: log2 fold change

CDK5RAP3 isoform 4 (UniProt Q96JB5)
Sequence of UniProt Q96JB5 (Q96JB5 whole entry, looked up): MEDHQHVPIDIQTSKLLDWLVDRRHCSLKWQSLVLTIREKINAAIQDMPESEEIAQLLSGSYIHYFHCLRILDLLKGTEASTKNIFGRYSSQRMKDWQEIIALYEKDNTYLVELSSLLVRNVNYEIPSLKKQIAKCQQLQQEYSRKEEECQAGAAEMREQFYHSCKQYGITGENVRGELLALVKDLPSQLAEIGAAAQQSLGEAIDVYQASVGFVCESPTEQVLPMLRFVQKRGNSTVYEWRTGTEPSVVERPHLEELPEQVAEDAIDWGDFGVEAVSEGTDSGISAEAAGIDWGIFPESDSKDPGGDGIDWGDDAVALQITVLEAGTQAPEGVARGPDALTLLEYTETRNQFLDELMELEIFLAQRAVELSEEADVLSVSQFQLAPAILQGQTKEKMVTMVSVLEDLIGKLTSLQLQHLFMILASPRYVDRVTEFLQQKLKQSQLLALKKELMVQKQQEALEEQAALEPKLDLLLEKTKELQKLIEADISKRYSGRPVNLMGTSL
active: [1] -0.231
inactive: lapatinib -0.013 | pictilisib -0.028 | crizotinib -0.054 | duvelisib -0.002 | gandotinib 0.173 | tozasertib 0.019 | doramapimod 0.017 | bafetinib -0.02 | [2] 0.211 | nilotinib 0.003 | [3] -0.016 | dasatinib -0.067 | [4] 0.006 | [5] 0.045 | quisinostat -0.03 | tipifarnib -0.043 | [6] 0.023 | [7] 0.026 | [8] -0.007

CDS2 (UniProt O95674)
Sequence of UniProt O95674 (O95674 whole entry, looked up): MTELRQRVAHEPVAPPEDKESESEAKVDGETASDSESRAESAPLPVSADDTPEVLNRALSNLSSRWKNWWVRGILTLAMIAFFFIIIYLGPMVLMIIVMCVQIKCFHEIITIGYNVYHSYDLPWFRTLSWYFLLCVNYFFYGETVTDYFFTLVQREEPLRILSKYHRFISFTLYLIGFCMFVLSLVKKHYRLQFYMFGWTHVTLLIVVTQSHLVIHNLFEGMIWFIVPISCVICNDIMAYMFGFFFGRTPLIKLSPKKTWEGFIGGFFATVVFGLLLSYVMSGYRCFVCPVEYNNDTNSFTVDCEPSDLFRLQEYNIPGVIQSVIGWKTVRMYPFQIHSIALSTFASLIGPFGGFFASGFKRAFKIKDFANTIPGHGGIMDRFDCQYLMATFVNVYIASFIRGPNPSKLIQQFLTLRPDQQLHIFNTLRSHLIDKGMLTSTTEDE
inactive: lapatinib 0.02 | pictilisib -0.007 | crizotinib 0.031 | [1] -0.029 | duvelisib 0.088 | gandotinib 0.048 | tozasertib 0.054 | doramapimod 0.009 | bafetinib 0.006 | [2] 0.019 | nilotinib -0.035 | [3] -0.093 | dasatinib 0.073 | [4] 0.062 | [5] -0.005 | quisinostat -0.045 | tipifarnib 0.093 | [6] -0.01 | [7] 0 | [8] -0.152

CALB2 (UniProt P22676)
Sequence of UniProt P22676 (P22676 whole entry, looked up): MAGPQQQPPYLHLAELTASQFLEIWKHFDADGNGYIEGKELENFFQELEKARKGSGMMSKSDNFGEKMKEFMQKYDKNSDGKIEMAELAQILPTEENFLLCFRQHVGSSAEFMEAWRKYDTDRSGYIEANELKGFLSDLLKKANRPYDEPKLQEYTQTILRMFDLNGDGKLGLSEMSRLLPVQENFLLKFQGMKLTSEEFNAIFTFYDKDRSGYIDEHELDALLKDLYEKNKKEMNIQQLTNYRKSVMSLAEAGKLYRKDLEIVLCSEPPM
inactive: lapatinib 0.009 | pictilisib -0.07 | crizotinib 0.01 | [1] -0.041 | duvelisib 0.031 | gandotinib 0.092 | tozasertib 0.056 | doramapimod 0.003 | bafetinib 0.082 | [2] -0.007 | nilotinib 0.098 | [3] -0.085 | dasatinib -0.037 | [4] 0.056 | [5] 0.016 | quisinostat 0.091 | tipifarnib -0.079 | [6] -0.006 | [7] -0.004 | [8] 0.046

CDK1 (UniProt P06493)
Sequence of UniProt P06493 (P06493 whole entry, looked up): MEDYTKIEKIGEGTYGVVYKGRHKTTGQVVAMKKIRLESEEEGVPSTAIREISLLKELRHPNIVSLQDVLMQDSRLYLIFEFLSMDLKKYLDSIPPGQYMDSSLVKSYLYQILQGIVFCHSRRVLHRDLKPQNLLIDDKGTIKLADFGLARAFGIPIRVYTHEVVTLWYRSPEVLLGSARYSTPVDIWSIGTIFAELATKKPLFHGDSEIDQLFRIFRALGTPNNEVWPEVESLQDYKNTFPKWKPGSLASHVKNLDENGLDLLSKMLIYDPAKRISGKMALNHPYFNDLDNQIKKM
inactive: lapatinib -0.012 | pictilisib -0.021 | crizotinib -0.041 | [1] -0.018 | duvelisib 0.031 | gandotinib -0.224 | tozasertib 0.001 | doramapimod 0.019 | bafetinib -0.016 | [2] -0.022 | nilotinib -0.026 | [3] 0.018 | dasatinib -0.027 | [4] 0.067 | [5] -0.02 | quisinostat 0.003 | tipifarnib 0.015 | [6] 0.012 | [7] 0.127 | [8] 0.015

ATR (UniProt Q13535)
inactive: lapatinib -0.036 | crizotinib -0.1 | [1] -0.158 | duvelisib 0.032 | gandotinib 0.117 | tozasertib 0.044 | doramapimod 0.068 | bafetinib -0.033 | [2] 0.161 | nilotinib -0.075 | [3] 0.002 | dasatinib 0.001 | [4] 0.013 | [5] 0.001 | quisinostat -0.219 | tipifarnib -0.032 | [6] 0.047 | [7] 0.014 | [8] -0.085
active: pictilisib 0.408

BUB1B isoform 3 (UniProt O60566)
Sequence of UniProt O60566 (O60566 whole entry, looked up): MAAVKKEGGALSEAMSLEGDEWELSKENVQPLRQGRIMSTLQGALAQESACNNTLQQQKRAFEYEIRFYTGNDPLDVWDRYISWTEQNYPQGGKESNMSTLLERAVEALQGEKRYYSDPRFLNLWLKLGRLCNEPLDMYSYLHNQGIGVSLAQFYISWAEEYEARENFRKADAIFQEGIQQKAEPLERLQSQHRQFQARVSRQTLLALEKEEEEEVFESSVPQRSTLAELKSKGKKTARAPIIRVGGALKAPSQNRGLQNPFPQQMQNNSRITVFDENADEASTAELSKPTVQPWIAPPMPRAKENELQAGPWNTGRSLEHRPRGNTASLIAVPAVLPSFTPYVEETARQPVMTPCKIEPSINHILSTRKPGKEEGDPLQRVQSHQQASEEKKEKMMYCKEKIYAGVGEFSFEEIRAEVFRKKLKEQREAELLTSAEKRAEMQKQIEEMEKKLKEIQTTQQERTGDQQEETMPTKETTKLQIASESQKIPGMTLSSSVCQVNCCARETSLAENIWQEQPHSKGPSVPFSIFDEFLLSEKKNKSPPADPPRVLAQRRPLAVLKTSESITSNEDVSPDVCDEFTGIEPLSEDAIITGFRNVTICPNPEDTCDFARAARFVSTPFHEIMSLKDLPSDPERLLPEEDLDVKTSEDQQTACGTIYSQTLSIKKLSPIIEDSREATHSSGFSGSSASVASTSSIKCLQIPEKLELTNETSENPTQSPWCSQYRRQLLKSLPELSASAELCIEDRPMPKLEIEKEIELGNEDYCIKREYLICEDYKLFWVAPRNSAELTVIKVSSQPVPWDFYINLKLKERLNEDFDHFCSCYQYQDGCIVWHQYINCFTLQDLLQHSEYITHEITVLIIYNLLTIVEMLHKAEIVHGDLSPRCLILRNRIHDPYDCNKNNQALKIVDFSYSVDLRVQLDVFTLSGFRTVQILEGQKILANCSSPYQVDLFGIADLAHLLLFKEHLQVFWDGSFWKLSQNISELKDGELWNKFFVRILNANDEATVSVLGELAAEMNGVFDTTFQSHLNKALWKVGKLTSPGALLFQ
inactive: lapatinib 0.009 | pictilisib -0.038 | crizotinib -0.059 | [1] 0.007 | duvelisib 0.024 | gandotinib -0.04 | tozasertib -0.01 | doramapimod 0.019 | bafetinib -0.029 | [2] 0.035 | nilotinib 0.007 | [3] -0.012 | dasatinib -0.015 | [4] 0.014 | [5] 0.024 | quisinostat -0.076 | tipifarnib -0.013 | [6] 0.028 | [7] -0.003 | [8] -0.004

Source: the supplement of paper PMC10849652
